In ChEMBL document CHEMBL4513216, “Probing the Open Global Health Chemical Diversity Library for Multistage-Active Starting Points for Next-Generation Antimalarials” (ACS Infect Dis, 2020):
Out of some 68,000 compounds screened, about 2,700 (4%) showed an effect of 50% or more. The sample as a whole holds a higher share of strong results than the screen did.

Tested on: Plasmodium berghei
Experiment: Screen against P. berghei liver stage (PbLuc), transformed with Luciferase, at 2uM
Format: functional, HepG2
Details: tested at 2 uM

SMILES	INHIBITION
O[C@@H]1C[C@@H](c2nc(Cc3ccccc3)no2)N(Cc2ccc(F)cc2)C1	30.63%
CN(CCC#N)C(=O)CSc1cc(F)ccc1F	6.82%
CCCSCC(=O)N1C[C@@H]2CC[C@H]1CN(Cc1cccnc1)C2	16.1%
CN(C)CCN1CCO[C@@H]2CN(C(=O)Cc3ccsc3)CC[C@@H]2C1	-19.51%
Cc1cc(C)n(CC(C)NC(=O)C2(c3ccccc3F)CC2)n1 (configuration not stated)	-45.89%
Cc1ccc(-c2nc(CN3CCOC(Cn4cccn4)C3)co2)cc1 (configuration not stated)	1.02%
Cc1ccncc1NC(=O)C1CSc2ncc(C)c(=O)n2C1 (configuration not stated)	13.95%
CSc1ncccc1C(=O)Nc1ccc(Cn2ccccc2=O)cc1	52.45%
CN(C)C(=O)COC1COC2(CCN(c3cnccn3)CC2)C1 (configuration not stated)	-16.53%
CN(C(=O)CC1=CCCCC1)C1CCCN(CCc2ccccc2)C1 (configuration not stated)	73.01%
CCOc1cc(CN(C)CCC(=O)OC)ccc1OC(F)F	14.96%
O=C1CN(C(=O)c2cc(-c3ccco3)nc3c(Cl)cccc23)CCN1	38.83%
CC(C)(O)CSCCNC(=O)c1cc(F)ccc1F	35.56%
Cc1noc(C)c1CC(=O)N1CCCN(Cc2cscn2)CC1	25.74%
Cc1cc(NC(=O)N2CCOC(C(N)=O)C2)ccc1Br (configuration not stated)	29.89%
c1ccc(SCCN2CCN(CCn3cncn3)CC2)cc1	30.62%
Cc1cn2nc(N3CCCC3C(=O)N3CCOCC3)sc2n1 (configuration not stated)	-11.41%
Cc1nnc(N2CCCC(CS(N)(=O)=O)C2)c(C#N)c1C (configuration not stated)	57.79%
Cc1ccc(CNC(=O)NC2CCN(CC(F)F)CC2)cc1	-5.19%
Cc1c(Cl)c(C(=O)N2CC(c3cccnc3)C2)nn1C	7.62%
COc1ccc(C(C)NCc2nnc(C)s2)cc1F (configuration not stated)	52.98%
c1cnnc(N[C@@H]2CC[C@@H]3CN(Cc4c[nH]c5ccccc45)C[C@@H]32)c1	-2.96%

SMILES	INHIBITION
c1cc(CN2CCC3(CC2)COC(COCC2CC2)C3)ccn1 (configuration not stated)	55.57%
CCn1ccnc1CN(C)CC1CCCN1c1cccnn1 (configuration not stated)	55.52%
CCn1ncc(Br)c1CN(C)S(=O)(=O)c1ccc(C)cc1	0.3%
c1cncc(COCc2nnc3n2CCN(Cc2ccco2)C3)c1	-8.22%
CCc1noc(C)c1C(=O)N1CCCN(Cc2cscn2)CC1	-2.47%
CCn1ccc(NS(=O)(=O)c2cccc(COC)c2)n1	-85.71%
CC(C)N1CCCC(C(=O)N2CCN(c3nsc4ccccc34)CC2)C1 (configuration not stated)	-52.08%
CC1CN(C)c2ccccc2CN1C(=O)c1cc(C#N)cn1C (configuration not stated)	3.49%
CC(C(=O)Nc1ccc2ccccc2c1)N1CCC(n2ccnc2)CC1 (configuration not stated)	-17.84%
CN1CCCN(C(=O)c2cccc(S(=O)(=O)NCC3(C)COC3)c2)CC1	-35.07%
CS(=O)(=O)NCCNC(=O)NC1(c2ccc(Cl)cc2)CCC1	43.88%
CCc1nccn1CCC(=O)N1CCN(c2ccccc2C)CC1C (configuration not stated)	-12.03%
Cc1cc(C)n(CC2CN(CCOc3ccc(C#N)cc3)CCO2)n1 (configuration not stated)	13.24%
Nc1no[n+]([O-])c1C(=O)NCc1ccccn1	-18.45%
O=C(Nc1cn[nH]c1)c1ccc(O)nc1	45.75%
CS(=O)(=O)N1CCCC12CCCN(C(=O)c1ccno1)C2 (configuration not stated)	7.3%
O=C(CC1CNCCO1)N1CCC(c2cc(N3CCCC3)ncn2)CC1 (configuration not stated)	48.93%
Cc1ccc(CNc2cnn(CC(F)F)c2)cc1C	55.43%
COCCN1CCN(CCCS(=O)(=O)N(C)C)CC1C (configuration not stated)	25.35%
O=S(=O)(c1ccc(-c2nc3c([nH]2)CCNC3)cc1)N1CCCC1	52.3%
COCC1CN(CC2CC2)Cc2nn(C)cc21 (configuration not stated)	30.38%
Cc1ccccc1CS(=O)(=O)CC(=O)N(C)Cc1ccccc1	34.25%

SMILES	INHIBITION
COc1ccccc1C1(CNc2ccc(C(=O)N(C)C)cn2)CC1	50.61%
CN(C)C[C@@H]1CN(C2CCN(c3ccccc3Cl)CC2)C[C@@H]1CO	32.26%
Cc1cc2nc(SCC(=O)N3CCOCC3)n(CC(C)C)c(=O)c2[nH]1	50.74%
CCCC(=O)N1CCC(O)(Cn2c(CC)nc3ccccc3c2=O)CC1	-64.2%
CCc1ncc2c(n1)CN(Cc1nnc(Cc3ccccc3)o1)CC2	-11.33%
COc1cccc(OCCc2nc3c(cc2C(N)=O)CCC3)c1	23.18%
CC(c1ccco1)N(C(=O)NCc1ccon1)C1CC1 (configuration not stated)	1.88%
CCCC1COCCN1Cc1ccc(S(=O)(=O)NC)cc1 (configuration not stated)	30.96%
CCC(C(=O)N(C)Cc1cc(COC)[nH]n1)n1cccn1 (configuration not stated)	19.12%
COc1ccc(-c2nccnc2C2CCN(C(C)=O)CC2)cc1	-30.31%
Cc1ccnn1CC(=O)N(C)Cc1ccc(-n2cccn2)cc1	18.76%
O=C(NCC1CC1)C1CN(Cc2cccs2)Cc2ccnn2C1 (configuration not stated)	23.53%
Cc1ccc(OCC(=O)N2CCOCC(O)(CN3CCCC3)C2)cc1C (configuration not stated)	5.47%
CCc1cc(CN2C[C@@H]3CC[C@H]2CN(C2Cc4ccccc4C2)C3)on1	36.79%
O=C(NCCNCc1cccc2c1OCCCO2)C1CCCC1	77.72%
COCCn1cc(C(=O)N2CCCC2c2cccc(C)c2)ccc1=O (configuration not stated)	9.5%
Cc1ccc(C(=O)N2CCC3(CCC(C(=O)NCC4CC4)O3)CC2)o1 (configuration not stated)	38.09%
O=C(O)c1cc(NS(=O)(=O)c2ccccc2F)ccc1N1CCSCC1	-21.39%
COc1cccc2c1OCC(C(=O)NCCCn1nc(C)c(Cl)c1C)C2 (configuration not stated)	50.59%
O=C(CCc1cccc(Cl)c1Cl)N1CCOCC1c1ncon1 (configuration not stated)	58.52%
CCSC(C)c1nc(-c2ccc(C)nn2)no1 (configuration not stated)	66.4%
Cc1cc(C[C@@H]2COC[C@H]2NCc2ccc(Cl)c(Cl)c2)on1	-44.61%

SMILES	INHIBITION
Cc1cc(N(C)C)nc(N2CCn3c(C)nnc3C2)n1	29.13%
COCCn1ccc(NC(=O)Nc2ccncc2)n1	1.94%
COCC(=O)N1C[C@H]2CCCC(OCc3cccnc3)[C@H]2C1 (some centres not stated)	-34.83%
CS(=O)(=O)NCCCNC(=O)c1cccnc1O	-55.03%
Cc1nc(CCN)cc(N2CCC(O)(c3ccc(Cl)cc3)CC2)n1	11.38%
COCCC(=O)N1CCC2(COCc3cnc(NCC4CC4)nc32)C1 (configuration not stated)	-20.77%
O=C(CCn1ccc2cc(Br)ccc21)NCc1ccc(C(=O)O)cc1	-4.69%
O=C(Nc1cccnc1)C1CCN(c2cc(-n3ccnc3)ncn2)CC1	3.38%
CC(CN1CCOCC1)NC1CCN(Cc2cccc(O)c2)CC1 (configuration not stated)	58.12%
COc1ccc(N2CCC(N(C)C(C)C(=O)N(C)C)CC2)cc1 (configuration not stated)	-2.89%
CCC(O)CN1CCN(C(=O)c2sccc2C2CC2)CC1 (configuration not stated)	34.97%
Cc1ccccc1CN1CCN(Cc2nccn2C)CC1	20.28%
Cc1occc1C(=O)N1CCC2(CC1)C(c1cnn(C)c1)CC(=O)N2C (configuration not stated)	-41.72%
COCCN(C)C[C@@H]1CN(C(=O)c2sc3ccccc3c2C)C[C@@H]1CO	25.45%
Cc1ccc(-n2nnc(C(=O)O)c2C)c(C)c1	-2.64%
CS(=O)(=O)CCNC1CCCN(Cc2noc(C3CC3)n2)C1 (configuration not stated)	33.52%
Cc1cccc2[nH]cc(CC(=O)N3CCC(Nc4cccnn4)CC3)c12	64.16%
COc1ccccc1Oc1ncccc1CNC(=O)[C@@H](N)CCO	10.91%
CCOC(=O)CCCNC(=O)CN1CCN(c2ncccn2)CC1	6.56%
CCN(C)C[C@@H]1CN(C(=O)c2cc(-c3ccc(F)cc3)n[nH]2)C[C@@H]1CO	54.49%
O=C(NCc1cccnc1)[C@@H]1CC[C@@H]2[C@@H](CCN2c2ncc(F)cn2)O1	12.7%
CCN(C)C[C@@H]1CN(S(=O)(=O)c2ccc(OC)cc2)C[C@@H]1CO	76.82%

SMILES	INHIBITION
Cc1ccc(CN2CCc3nnc(CN4CCCC4=O)n3CC2)s1	60.6%
CCc1ncncc1C(=O)N1CCCN(Cc2ccc(C#N)cc2)CC1	68.24%
CS(=O)(=O)c1cc(Cl)cnc1C1CCN(C(=O)C2CC2)CC1	-14.56%
COC(=O)C(C)(C)NC(=O)C1CC(=O)N(CC(C)C)C1 (configuration not stated)	49.16%
CN(C)CC(c1ccccc1)N(C)C(=O)c1cccc(NCC(=O)O)c1 (configuration not stated)	8.26%
COC(=O)N1CC2(CCNCC2)c2cc(Cl)ccc21	22.71%
CCn1cnnc1C1CCN(C(=O)c2c(C)oc(C)c2C)CC1	-11.32%
COC(=O)[C@@H]1Cc2ncn(C)c2CN1S(=O)(=O)c1cccs1	51.81%
CCN(Cc1ccccc1)c1ncnc2c(C)nn(CC)c12	-4.77%
Fc1cccnc1O[C@H]1CN(Cc2ccoc2)[C@@H]2CCCO[C@H]12	-0.18%
Cn1ccnc1CN1CCOC(Cc2ccccc2)C1 (configuration not stated)	-19.43%
c1ccc(CN2C[C@H]3CC[C@@H](C2)N(Cc2nnc(C4CC4)o2)C3)cc1	-14.49%
O=C(NCCc1nnc2n1CCC2)NCC1(c2cccc(F)c2)CC1	-14.15%
CCOc1cccc2c1OCC(C(=O)NS(=O)(=O)c1cncc(Br)c1)=C2	51.94%
Cc1cc(C(=O)NC2(c3ccc(Br)cc3)CC2)n(C)n1	-25.71%
CCCc1cc(C(=O)N(C)Cc2cccc3cnccc23)n(C)n1	19.91%
Cc1[nH]c2c(C)ccc(C)c2c1CC(=O)NCC(O)c1cccnc1 (configuration not stated)	31.65%
C[C@@H]1CN(C(=O)CCc2nncn2C)C[C@@]1(O)C1CCC1	52.08%
O=C(NC1CCC1)C1=NOC2(CCN(Cc3ccc(F)cc3)C2)C1 (configuration not stated)	34.13%
